± gives the standard deviation of the averaged measurements.
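Further: End-point A600 read in BHI broth at 37 °C with 2% DMSO, inhibition computed as (1 − OD with compound plus ceftriaxone ÷ OD with ceftriaxone only) × 100.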

For the experiment, the system named is Listeria monocytogenes 10403S. Nature of the experiment: growth inhibition relative to ceftriaxone-alone control; higher = stronger potentiation of ceftriaxone growth inhibition. The settings on record: 10 µM; ceftriaxone 1 ug/ml; 12 h.
With `CCS(=O)(=O)N1CC(CC#N)(n2cc(-c3ncnc4[nH]ccc34)cn2)C1`, the growth inhibition is 20.4 ± 0.71%.
In the case of `O=C1NC(=O)/C(=C/c2ccc3c(c2)OC(F)(F)O3)S1` it was 41.2 ± 7.3%; in that of `Cc1cn(-c2cc(NC(=O)c3ccc(C)c(Nc4nccc(-c5cccnc5)n4)c3)cc(C(F)(F)F)c2)cn1` [Nilotinib (AMN-107)], 46.8 ± 3.8%.
As for `CN(C)C(=O)O[C@H]1CN[C@H](C#Cc2cc3ncnc(Nc4ccc(OCc5cccc(F)c5)c(Cl)c4)c3s2)C1`, the growth inhibition was -7.88 ± 10%.
Regarding `CN(C[C@@H]1COCCO1)S(=O)(=O)Nc1ccc2ccc3ncc(-c4cnn(C)c4)cc3c(=O)c2c1`, the growth inhibition is -22.01 ± 0.12%.
Regarding `N#CC1(c2ccc(NC(=O)c3cccnc3NCc3ccncc3)cc2)CCCC1` [Apatinib (YN968D1)], the growth inhibition amounted to 12.7 ± 6.2%.
As to `COc1cccc(-n2cnc3c(N/N=C/c4ccncc4)ncnc32)c1`, the growth inhibition is -10.6 ± 15%.
As to `CC(C)(C)c1nc(-c2cccc(NS(=O)(=O)c3c(F)cccc3F)c2F)c(-c2ccnc(N)n2)s1`, the growth inhibition was 56.2 ± 26%.
Regarding `FC(F)(F)c1ccc(-c2nn3ncccc3c2-c2ccnc(Nc3ccc4c(c3)OCCO4)n2)cc1`, the growth inhibition was -7.04 ± 3.3%.
For the compound `COc1ccc(-c2cc3c(C)nc(N)nc3n([C@H]3CC[C@H](OCCO)CC3)c2=O)cn1`, the growth inhibition was 12.2 ± 9.5%.
As to `COc1cc2ncn(-c3cc(OCc4ccccc4C(F)(F)F)c(C(=O)N(C)C)s3)c2cc1OC`, the growth inhibition is -5.41 ± 4.1%.
As to `CN(c1ccc(NC(=O)NCCN2CCOCC2)cc1)c1ccnc(Nc2ccc(CS(C)(=O)=O)cc2)n1`, the growth inhibition was -5.31 ± 3%.
The value for `CC(C)(O)CC(=O)NCCn1ccc2ncnc(Nc3ccc(Oc4cccc(C(F)(F)F)c4)c(Cl)c3)c21` was 98.62 ± 0.75%; that for `COc1cc2c(cc1Nc1nc(Nc3ccsc3C(N)=O)c3cc[nH]c3n1)N(C(=O)CN(C)C)CCC2` was -0.422 ± 3.1%; that for `CC(C)(C)Cn1c(N)nc2ccc(-c3[nH]c(C(C)(C)C)nc3-c3ccc(F)cc3)nc21` was 97.5 ± 1.3%.
In the case of `CCc1cccc(CC)c1/C=C/c1cncc(C(=O)NC)c1` it was 14.6 ± 2.7%; in that of `COc1ccc2ncn(-c3cc(O[C@H](C)c4ccccc4C(F)(F)F)c(C(N)=O)s3)c2c1`, 0.811 ± 11%; in that of `NS(=O)(=O)c1ccc(N/N=C2\C(=O)Nc3ccc4ncccc4c32)cc1`, -6.48 ± 3.8%.
The value for `Cc1ccc(C(=O)NC2CC2)cc1-c1ccc2[nH]ncc2c1` was 8.37 ± 0.62%; that for `NC(=O)c1cc(-c2ccncc2)cc(-c2ccccc2)c1N` was 2.14 ± 8.1%.
For the compound `CCn1c(-c2nonc2N)nc2cnc(Oc3cccc(NC(=O)c4ccc(N(C)C)cc4)c3)cc21`, the growth inhibition is -5.93 ± 1.5%.
On to `COc1cccc(-n2nc(C)c3c(N/N=C(\C)c4ccncc4)ncnc32)c1`, for which the growth inhibition is -12.5 ± 20%.
With `CN1CCN(CCOc2cc(OC3CCOCC3)c3c(Nc4c(Cl)ccc5c4OCO5)ncnc3c2)CC1` [Saracatinib (AZD0530)], the growth inhibition was -2.45 ± 20%.
For `Cc1nc(Nc2ncc(C(=O)Nc3c(C)cccc3Cl)s2)cc(N2CCN(CCO)CC2)n1`, the growth inhibition came to 32 ± 20%.
In the case of `COc1ccc2ncnc(Nc3ccc(OCc4ccccc4)cc3)c2c1`, the growth inhibition is 1.99 ± 13%.
Regarding `CCCN1CCC=C(c2ccc(Nc3nc(Nc4ccccc4C(N)=O)c4cc[nH]c4n3)c(C)c2)C1`, the growth inhibition was -7.58 ± 1.9%.
Turning to `CNC(=O)CN1CCC(Oc2cc3c(Nc4cccc(Cl)c4F)ncnc3cc2OC)CC1`, the growth inhibition was found to be 0.347 ± 1.9%.
As for `Cc1cc(C)c(/C=C2\C(=O)Nc3ccccc32)[nH]1` [Semaxanib (SU5416)], the growth inhibition was -4.38 ± 12%.
Take `NS(=O)(=O)c1ccc(Nc2cc(-c3cccc(O)c3)n[nH]2)cc1`: the growth inhibition was found to be 10.9 ± 3.9%.
In the case of `c1ccc(Cc2nc3ccc(Nc4ncnc5ccccc45)cc3[nH]2)cc1`, the growth inhibition was -14.5 ± 19%.
In the case of `COc1ccc(C2=C(N3CCc4ccccc43)C(=O)NC2=O)cc1` it was -2.53 ± 0.37%; in that of `Cc1cc2c(F)c(Oc3ncnn4cc(OC[C@@H](C)O)c(C)c34)ccc2[nH]1`, 15.5 ± 23%.
Regarding `N#Cc1cccc(Nc2nccc(-c3cnn4ncccc34)n2)c1`, the growth inhibition is -0.568 ± 0.54%.
For `CCS(=O)(=O)c1ccc(OC)c(Nc2nccc(N(C)c3ccc4c(C)n[nH]c4c3)n2)c1`, the growth inhibition was 0.981 ± 2.5%.
The value for `Cc1ccc(NC(=O)c2cccc(N(C)C)c2)cc1NC(=O)c1ccc(O)cc1` was 29.5 ± 12%; that for `COc1ccc2c3n(c(=NC(=O)c4cccnc4)nc2c1OC)CCN3` was -0.968 ± 4.8%; that for `COc1cc2ncnc(Nc3cccc(Br)c3)c2cc1OC` was 36.1 ± 16%.
For the compound `Cc1ccc(-c2cc3c(NC(=O)C4CC4)ncnc3o2)cc1`, the growth inhibition is -3.41 ± 5.3%.

(Values after the supplement of paper PMC5641865, “A screen for kinase inhibitors identifies antimicrobial imidazopyridine aminofurazans as specific inhibitors of the Listeria monocytogenes PASTA kinase PrkA” (The Journal of Biological Chemistry, 2017).)
